Experimental findings from article PMC12136788 are described below.

Where a chain is given by its changes, count along the chain named. Whole data set: some 24,000 sequences, median “enrichment r” near 0.99, cut for the highest 2% near 3.7. This is one part of a sample in which the highest values are shown more often than they occur.

The chains are these.
T1: UNK ZnF1-3 (human, UniProt Q9C0B0 31-174)
T1 sequence: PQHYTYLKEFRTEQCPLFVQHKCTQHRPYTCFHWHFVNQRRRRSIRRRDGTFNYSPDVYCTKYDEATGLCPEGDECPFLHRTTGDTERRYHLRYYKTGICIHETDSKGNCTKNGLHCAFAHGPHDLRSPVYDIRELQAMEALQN

B1: chr10:121347744:121347745:-_ENSG00000151923_ENST00000436547|hu_mus|FALSE|FALSE (ssRNA)
RNA: GGGAGUUCUACAGUCCGACGAUCCGAUCUGACUGAAUAACUGAAGAAUAAGGACUUCUGUCACAUCUCUGGAGAGGUUACCUACGUAUAGAGUCCGGGGCUGUCCGUCGUCUUCCAUCAUGGUGGGUGCGACGGAGUGAUCCCCAACAGAGGAUUGAGCAUCA
B2: 89385701_89385821_685_3pUTR_ENSMUSG00000031652_ENSMUST00000034074|mouse|control|control (ssRNA)
RNA: GGGAGUUCUACAGUCCGACGAUCUCUGCGUGGGCUUCAACAAACUGUCUGAAUUCCCGUUUGAUUUCCGACUCUCUCUGAUUACUGGGGAGGUUCUCGUUGCUCUCAAAGAGCUUCACAAACUGCUGAAUGUGACUCCUGGCCCAACAGAGGAUUGAGCAUCA
B3: chr1:130171486:130171487:+_ENSMUSG00000026353_ENSMUST00000027592|perfect_dup|motif|central (ssRNA)
RNA: GGGAGUUCUACAGUCCGACGAUCUGACGAUGUUACUCUCACUGAAGUCUGUGUGGGAGGCGGAUUACUAAACAAGAAAUUGCGGAUUAAUCUCCAGAUGGCAAGGAAUGGAUAAAGCACUGUUCCCAACAAGGUCCAAAUGUCCAACAGAGGAUUGAGCAUCA
B4: chr12:16048344:16048345:+_ENSG00000023734_ENST00000419869|hu_hu|hu_hu_hu_mus_True|8_8 (ssRNA)
RNA: GGGAGUUCUACAGUCCGACGAUCAGAUCGUCCAUAAGUAAUAACCAAAAUCUCUCCUUCAGGAAUAUACUCCAUGCUGCUAACAGACAUAUUAAAAUUCAGAGAUUUCACUUCUGUCAUUGUGGCAUGAUCCCAAAGCCGAACCAACAGAGGAUUGAGCAUCA
B5: chr19:16212804:16212805:+_ENSG00000167460_ENST00000300933|hu_mus|hu_hu_hu_mus_False|8_88 (ssRNA)
RNA: GGGAGUUCUACAGUCCGACGAUCAACAAUUCUGGAGUGAAGGAAAGCAUCAAGGAUGAACAGCAUUAAAGCUCAGUCAGAAGGCACAUGGGCAACAAUGAUCACCCCAGCAUUCUCGCUUGGAAUGUGCUUGAGAAAUCUGUUCAACAGAGGAUUGAGCAUCA
B6: chr1:130171486:130171487:+_ENSMUSG00000026353_ENSMUST00000027592|perfect_dup|FALSE|FALSE (ssRNA)
RNA: GGGAGUUCUACAGUCCGACGAUCUGUGGAUGUGGCUCUUGCUGAAGUCUGUGCAGGAGGAGGAUUGCUAAAUAAAAAAUUGCUAAUUAAUCUCCAUAUGGCCAGGAAUGGAUAAAGCACCGUCCCCAGUAAUGUCCAAAUGUCCAACAGAGGAUUGAGCAUCA
B7: chr1:130171486:130171487:+_ENSMUSG00000026353_ENSMUST00000027592|perfect_dup|motif|central (ssRNA)
RNA: B6 RNA with U83G, A84G
B8: chr1:130171486:130171487:+_ENSMUSG00000026353_ENSMUST00000027592|perfect_dup|FALSE|FALSE (ssRNA)
RNA: B3 RNA with G83U, G84A
B9: chrX:102931482:102931483:-_ENSG00000123562_ENST00000441076|hu_hu|FALSE|FALSE (ssRNA)
RNA: GGGAGUUCUACAGUCCGACGAUCAAUUGCAUCUACAUUUUUCUUGGCAGGGAGUUGAAACAGCUGCUUCUGCCUGGUAACUAAGUCCCAGUCCUCAACAAGCCAUGGUUUUAAUUCUUCAGGAAUCUUCACUUUAACCUCCAUCAACAGAGGAUUGAGCAUCA
B10: chr4:131761308:131761309:-_ENSMUSG00000040025_ENSMUST00000102570|mus_mus|motif|central (ssRNA)
RNA: GGGAGUUCUACAGUCCGACGAUCGCUGACUGUCCAUCAAUCAUGGCUCCACCUAAGGAGCUGGGUGCAUAAGCGUAAUUGCGGCGGUAUCCAGAGCUUUGAGUAGACUGUCCCUGAGAACUGUUAUUUCCCCAUGCUGAGAAGCAACAGAGGAUUGAGCAUCA
B11: chr17:15081082:15081083:+_ENSMUSG00000050088_ENSMUST00000052691|mus_mus|motif|central (ssRNA)
RNA: GGGAGUUCUACAGUCCGACGAUCUGCUCCAGCAUAUUCAAGGGAUCAGAAGAGAAUUUCAAGCACCAGUUUCAAAAUGCGGAUCAAUAUCGUCCAGAGAACUGAUUCCUCCUCUUGGGCUGCCUCUUCUGGAGCGUAAGCCUGCAACAGAGGAUUGAGCAUCA
B12: chr14:14948730:14948731:-_ENSMUSG00000021737_ENSMUST00000022256|mus_mus|FALSE|FALSE (ssRNA)
RNA: GGGAGUUCUACAGUCCGACGAUCAAAAACUGAAUAACGGCAUUCAUAGAGAGAAAACAGAUACUGCCGAACUGCUGGAAGACUGUGCAACACUUCAAGGAUCUCUGCCCCUUUAAUGACCUUUUCCCUGAGGUCCGGCCUUUCCAACAGAGGAUUGAGCAUCA
B13: chr18:2804189:2804190:+_ENSG00000101596_ENST00000320876|hu_hu|FALSE|FALSE (ssRNA)
RNA: GGGAGUUCUACAGUCCGACGAUCCAAUGCCUUGGAUUUAAAACAUGACUCCUUCUUGAUACAAUGAAUUAUAAAAGCAAACUAGUUCCACAUAUUAAUUAUACGUUCAAGUCUAGUUCCUAAAAAGUCAUUUCUCUUUAACCUCAACAGAGGAUUGAGCAUCA
B14: chr2:47387792:47387793:-_ENSG00000143933_ENST00000272298|hu_hu|hu_hu_hu_mus_True|28_38 (ssRNA)
RNA: GGGAGUUCUACAGUCCGACGAUCUAAGGACAAUGACAGUAAGAUAAGGGAAGAAAACAUGGAGGAAUGAAGUCCUAAUUACUAUACAUGCAUAUUUUUUUGACAGUAGGGAGAAACACCUUUUACAGAUAAGUUACAAACAAACAACAGAGGAUUGAGCAUCA
B15: chr15:76909541:76909542:-_ENSMUSG00000033565_ENSMUST00000166610|perfect_dup|FALSE|FALSE (ssRNA)
RNA: GGGAGUUCUACAGUCCGACGAUCCAACAUGAUCAAUAAUUUAUACACAUGGAGAGUAAUACAAAAAAUAAUGAAUAAAAGCUAAAGAUCUAACUACUCAACCUUCACAAUUCCAGCUACUUGAUAAUAGGAGUAACCCAAUGACAACAGAGGAUUGAGCAUCA
B16: chr15:76909541:76909542:-_ENSMUSG00000033565_ENSMUST00000166610|perfect_dup|motif|central (ssRNA)
RNA: B15 RNA with U82G, A83G
B17: 103221519_103221723_537_3pUTR_ENSMUSG00000041781_ENSMUST00000047357|mouse|control|control (ssRNA)
RNA: GGGAGUUCUACAGUCCGACGAUCCAAUCUGAGAGAACUUCAGCUGCUGUAUUUUGUCAAAGGCUGCAUCCACAUCAUCCAAUGUAAAGAGGGUAAAAUCUUCUGUAUUGUGUCGAGACUGAUAGAGGUCGUACAUGAACAUCUCAACAGAGGAUUGAGCAUCA
B18: chr4:25749455:25749456:-_ENSG00000091490_ENST00000264868|hu_hu|hu_hu_hu_mus_False|8_108 (ssRNA)
RNA: GGGAGUUCUACAGUCCGACGAUCGCAAGCACUAGGAUAGAAAAAUCCACAGGGGGAAAAAAUGUAAACCAAUGUACAAUGUUAUCGCCUUCCCUGUGUGUGGAGUGUUUGUCUCAAGGCUCCUUCUUGCCUUAUAAUUUGGGACAACAGAGGAUUGAGCAUCA
B19: chr11:46405157:46405158:+_ENSG00000110492_ENST00000395566|hu_hu|hu_hu_hu_mus_False|78_78 (ssRNA)
RNA: GGGAGUUCUACAGUCCGACGAUCCCCUCCCCACUUUGGGCACUUGGUGUGGGCGUGAAGGCAGGGCCGUGAUUGACAGAGCUGACAGGAAGACAAAAGGCACUGGUGGGUUAUAUCUUGGGCCUGUGGGAGAGGAGGGCUCCGCAACAGAGGAUUGAGCAUCA
B20: 52873384_52873592_4094_CDS_ENSMUSG00000035247_ENSMUST00000042052|mouse|control|control (ssRNA)
RNA: GGGAGUUCUACAGUCCGACGAUCCACCAGGCGCCUCUGCCUUCUAAGAUUAGCUUCUGCUUCUUUAGCUGCUUUCCCUAGUUGGUCUUCGCACACGCCAUUCACAGUGCCAUAGAGUUCAAAGCCGGAGAGCGAGAGGUAGUGCAACAGAGGAUUGAGCAUCA
B21: chr13:112505112:112505113:+_ENSMUSG00000032727_ENSMUST00000109272|mus_mus|FALSE|FALSE (ssRNA)
RNA: GGGAGUUCUACAGUCCGACGAUCCAUAAAGGAUUCGGGGACAGCAAUGCCCAUCUUCAAUCUCUUUGCUGGUCUUUCGGAUUCUUCGCUGCACAUGGGGUUUAACUCUGAGUGAUAAAAUCCAGUCUCAAAUAAAUUAAAACACAACAGAGGAUUGAGCAUCA
B22: chr7:149838072:149838073:-_ENSMUSG00000048583_ENSMUST00000000033|mus_hu|FALSE|FALSE (ssRNA)
RNA: GGGAGUUCUACAGUCCGACGAUCUCACUGCCCCCCUGUUACAUGGGGGGGGGGUUUAAUUUGGUUUCUGAGCGCAUAAAGCUAAGGAGGGGUAAAAAAAAAACAAAAAAAAAAAAAAAAGGAAAAAUGCCCCAAGAAACAAAGCAACAGAGGAUUGAGCAUCA
B23: 19964410_19964530_1467_3pUTR_ENSMUSG00000020152_ENSMUST00000000137|mouse|control|control (ssRNA)
RNA: GGGAGUUCUACAGUCCGACGAUCUCUAAAUGCCUACAAAGAAAGAAACAGAGCAGCAGCAACCCCUUGCCCUGGUAAUGUCUGCAAAGAUUUGGUAGCCUUAAACAACCAGAUUUACCCAUAUUAACAAGAAUUUAGCAAUGCCAACAGAGGAUUGAGCAUCA
B24: chr1:183098298:183098299:+_ENSMUSG00000062169_ENSMUST00000134115|mus_hu|FALSE|FALSE (ssRNA)
RNA: GGGAGUUCUACAGUCCGACGAUCUAUAAACAUGGCACCUUUCUGAUUUGCUUAGCCUCAGCAAGCCUGAUGUACUGUAAACUGACAGCCCAAAGGCUCUCUCAACUGCAUGAGUCACUGUUUUGGUUACUAAGAAUAUCUGAACAACAGAGGAUUGAGCAUCA
B25: chr7:149838072:149838073:-_ENSMUSG00000048583_ENSMUST00000000033|mus_hu|motif|central (ssRNA)
RNA: B22 RNA with U82G, A83G

This test concerns the target T1, UNK ZnF1-3. Nature of the test: nsRBNS (natural sequence RNA bind-n-seq); RBNS binding buffer (assumed for nsRBNS): 25 mM Tris pH 7.5, 150 mM KCl, 3 mM MgCl2, 0.01% Triton X-100, 500 ug/ml BSA, 20 U/ml SUPERase-In, 4 C; UNK is unkempt and MSI1 is Musashi-1; names of the RNAs are library labels; protein concentration not given here; high values mean tight binding.
Turning to B1, the binding signal came to 0.644 enrichment R.
The result for B2 reads 0.876 enrichment R.
The result for B3 reads 3.3 enrichment R; that for B4, 1.38 enrichment R.
Consider B5, for which the binding signal worked out at 1.57 enrichment R.
The value for B6 was 4.56 enrichment R; that for B7 was 3.3 enrichment R; that for B8 was 4.56 enrichment R.
The result for B9 reads 1.04 enrichment R; that for B10, 1.17 enrichment R.
The result for B11 reads 1.62 enrichment R; that for B12, 1.41 enrichment R; that for B13, 1.05 enrichment R.
Regarding B14, the binding signal turned out to be 1.79 enrichment R.
For B15, the binding signal amounted to 6.42 enrichment R.
Molecule B16 showed a binding signal of 8.91 enrichment R.
The value for B17 was 1.57 enrichment R; that for B18 was 0.93 enrichment R; that for B19 was 2.23 enrichment R.
The value for B20 was 1.03 enrichment R; that for B21 was 1.01 enrichment R.
The value for B22 was 12.2 enrichment R.
Turning to B23, the binding signal was 1.74 enrichment R.
The value for B24 was 0.858 enrichment R; that for B25 was 22.9 enrichment R.
